Bioassay records deposited in PubChem BioAssay by National Center for Advancing Translational Sciences (NCATS).
Rows were chosen to be rich in hits. Some 1.9% of all compounds tested hit in one or more screens of this group.
TDP43 rescue – TDP-43 toxicity inhibition in yeast | TDP-43 expressing yeast growth rescue, BacTiter-Glo, 24 h | hit rate 1.8% among 410,000 | Potency, µM (series often up to 46.1 µM), for the others: top-dose growth rescue (activation), actives largely listed as activators; further: potency means the concentration at half of the fitted maximal effect; % of control where 0% means no effect; nearly all actives have a fitted effect of over 50% in size
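Yeast expressing TDP-43 (pregrown in raffinose, seeded at OD600=0.02 in galactose medium) exposed to compounds 24 hr at 30 deg C. Growth read by BacTiter-Glo luminescence; rescue of toxicity appears as increased signal.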
Abeta rescue – A-beta toxicity reversal in yeast; hit rate 0.063% among 410,000; Potency, µM (highest dose often 46.1 µM), most hits filed as activators; AID 1347071; yeast expressing A-beta42, growth rescue, OD600, 48 h; response scale: 0% DMSO, 100% iron-clioquinol control; further: potency means the concentration at half of the fitted maximal effect; nearly all actives have a fitted effect of over 55% in size
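Growth rescue measured by 600 nm absorbance after 48 h yeast culture at 30 C with compound. Values normalized between DMSO and an equimolar ferric chloride plus clioquinol control.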
PTHR1 agonist – activates the human parathyroid hormone receptor PTHR1; HEK293 GP2 PTHR1 cells, GloSensor cAMP luminescence, 1 h; Potency, µM (highest dose often 115 µM), for inactives: at the top dose activation, usual class: activators; hit rate 0.075% among 410,000; AID 743266; further: potency means the concentration at half of the fitted maximal effect; nearly all actives have a fitted effect of over 55% in size
Target sequence (Q03431 whole entry, looked up): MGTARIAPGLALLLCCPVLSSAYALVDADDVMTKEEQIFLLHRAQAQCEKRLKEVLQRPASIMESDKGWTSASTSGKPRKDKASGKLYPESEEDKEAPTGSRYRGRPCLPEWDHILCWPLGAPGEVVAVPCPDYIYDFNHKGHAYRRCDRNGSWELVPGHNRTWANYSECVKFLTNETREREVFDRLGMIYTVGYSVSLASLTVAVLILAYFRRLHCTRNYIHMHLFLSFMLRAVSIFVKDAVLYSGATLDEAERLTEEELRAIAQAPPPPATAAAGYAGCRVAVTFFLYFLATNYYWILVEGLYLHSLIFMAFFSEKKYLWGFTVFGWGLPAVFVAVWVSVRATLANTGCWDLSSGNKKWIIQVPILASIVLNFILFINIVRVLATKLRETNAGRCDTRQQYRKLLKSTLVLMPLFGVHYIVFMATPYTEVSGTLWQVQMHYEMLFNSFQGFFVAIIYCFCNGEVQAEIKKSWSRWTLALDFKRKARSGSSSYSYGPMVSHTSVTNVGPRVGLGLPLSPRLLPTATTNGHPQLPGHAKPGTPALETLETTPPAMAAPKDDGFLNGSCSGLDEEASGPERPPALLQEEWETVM
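HEK-293-derived GP2 cells expressing PTHR1 and a GloSensor cAMP reporter, 3,000/well, plated overnight, given luciferin plus IBMX (each 0.5 mM as added) for 1 h at 37 °C, then compound for 1 h at 37 °C. Luminescence was read after 15 min at room temperature.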
aSyn rescue – alpha-synuclein toxicity inhibition in yeast | Yeast expressing alpha-synuclein, growth rescue, BacTiter-Glo, 24 h | Potency, µM (top dose mostly 46.1 µM), without a hit: top-dose growth rescue (activation), most hits filed as activators | hit rate 0.14% among 370,000; further: potency means the concentration at half of the fitted maximal effect; % of control where 0% means no effect; nearly all actives have a fitted effect of over 65% in size
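Galactose-induced alpha-syn yeast (OD600=0.02, raffinose-pregrown) + pinned cpd, 24 hr, 30 deg C; growth by BacTiter-Glo luminescence. Growth restoration scores as activation.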
FUS suppressor – suppressors of FUS proteinopathy in yeast. S. cerevisiae FUS-expressing, growth rescue, OD600, 24 h. Potency, µM (top dose mostly 76.6 µM), usual class: activators. hit rate 0.24% among 390,000. AID 1347120;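 further: potency means the concentration at half of the fitted maximal effect; plate controls were DMSO vehicle for no effect and reference control for full effect; nearly all actives have a fitted effect of over 55% in size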
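Yeast FUS proteinopathy model; galactose-induced FUS (2%), starting OD 0.005. Cpds in dilution series, 24hr, 30C, 99% humidity. Abs 600 nm growth. Pos ctrl CP55940 (top 92uM final); neg ctrl DMSO.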
LDHA inh – blocks human lactate dehydrogenase A | purified LDHA, NADH/diaphorase-resazurin fluorescence; stronger effect = lower value | activity change, % (values are at about 110 or 230 µM) | hit rate 0.15% among 480,000 | AID 1347041; in the data active means activity change below about -30%; inconclusive means mostly about -25% to -30%;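 further: plate controls were DMSO wells for no effect and wells without enzyme for full effect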
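Resorufin fluorescence (ex540/em590), read at 0 and 20 min after diaphorase/resazurin addition, reports the NADH left after a 5 min room-temperature reaction of 2 nM human LDH5 with 0.06 mM NADH and 0.2 mM pyruvate.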
* hit, by the source's call; [ ] = another dose, or the depositor's remark. Unless noted, the call rests on the fitted dose curve; in most records, active means well fitted curve in the direction sought with a large enough effect; inconclusive means small, poorly fitted or top-dose-only effect, or another doubt; inactive means no such curve, though single readings can be large; an effect the other way counts as inactive or inconclusive.

COC1C(C)OC(OC2CC(C)(O)Cc3cc4c(c(O)c32)C(=O)c2c(O)cc3c(c2C4=O)OC2OC3(C)C(O)C(N(C)C)C2O)C(OC)C1(C)OC (stereo not drawn) was read as TDP43 rescue 22µM*, Abeta rescue inactive, PTHR1 agonist inactive, aSyn rescue inconclusive and LDHA inh 19.
For Cc1ccccc1CN1CCN(Cc2ccccc2)CC1 the results were TDP43 rescue -4%, Abeta rescue inactive, PTHR1 agonist 45µM*, aSyn rescue 2%, FUS suppressor inactive and LDHA inh 4.
C/C(=C\c1cn(C)c2ccccc12)[N+](=O)[O-] was read as LDHA inh 32.
OC1CCC(Nc2ccn3nc(-c4cccc(OCc5ccccc5)c4)cc3n2)CC1 (stereo not drawn) was read as TDP43 rescue 35µM*, Abeta rescue inactive, PTHR1 agonist -31%, aSyn rescue -20%, FUS suppressor inconclusive and LDHA inh -4.
`COC(=O)C1=C(c2ccccc2OCc2ccccc2)C[C@@H]2CC[C@H]1N2C(=O)NCc1ccc(Cl)cc1` gave TDP43 rescue inconclusive, Abeta rescue inactive, PTHR1 agonist -17%, aSyn rescue 13%, FUS suppressor 32µM* and LDHA inh 0.
Screening CN(C)C(CSS(=O)(=O)c1ccccc1)CSS(=O)(=O)c1ccccc1 returned LDHA inh -3.
`COc1ccc(CCNCc2cccc(F)c2)cc1` gave LDHA inh -15.
For COC(=O)C1=C(c2ccccc2OCc2ccccc2)C[C@@H]2CC[C@H]1N2C(=O)NCc1ccc([N+](=O)[O-])cc1 the results were TDP43 rescue 23%, Abeta rescue inactive, PTHR1 agonist -14%, aSyn rescue 14%, FUS suppressor 28µM* and LDHA inh 1.
Screening COC(=O)C1=Nc2ccccc2/C1=C\c1c(O)n(-c2ccc(Br)cc2)c(=O)[nH]c1=O returned TDP43 rescue -21%, Abeta rescue inactive, PTHR1 agonist -23%, aSyn rescue 0%, FUS suppressor inactive and LDHA inh -67*.
Screening C[C@@H]1CCC2[C@@H](C)C(=O)O[C@@H]3OC4(C)CCC1[C@@]23OO4 (stereo partly drawn) returned TDP43 rescue 7.9µM*, Abeta rescue inactive, PTHR1 agonist -1%, aSyn rescue 0%, FUS suppressor inactive and LDHA inh -6.
O=C(Nc1ccc(Cl)cc1)Nc1nccs1 was read as TDP43 rescue 20µM*, Abeta rescue inactive, PTHR1 agonist -19%, aSyn rescue -3%, FUS suppressor inactive and LDHA inh -5.
`CCC(C)NC(=O)CCC(=O)OC1O[C@H]2OC3(C)CC[C@H]4[C@H](C)CCC(C1C)C24OO3` (stereo partly drawn) gave TDP43 rescue 35µM*, Abeta rescue inactive, PTHR1 agonist inactive, aSyn rescue -9%, FUS suppressor inactive and LDHA inh 0.
C[C@]12C[C@@H](O)[C@H](O)CC1=CCC1C2CC[C@]2(C)C(=O)CCC12 (stereo partly drawn) was read as TDP43 rescue 11%, Abeta rescue inactive, PTHR1 agonist inactive, aSyn rescue 1%, FUS suppressor inactive and LDHA inh -12.
`C[C@]12CC[C@H](O)CC1=CC[C@@H]1[C@@H]2CC[C@]2(C)C(=O)CC[C@@H]12` gave TDP43 rescue 16µM*, Abeta rescue inactive, PTHR1 agonist -15%, aSyn rescue inconclusive, FUS suppressor inactive and LDHA inh -1.
COC(=O)C1=C(c2ccc(F)cc2OCc2ccccc2)C[C@@H]2CC[C@H]1N2C(=O)NCc1ccc(Br)cc1 was read as TDP43 rescue 3.5µM*, Abeta rescue inactive, PTHR1 agonist inactive, aSyn rescue 12%, FUS suppressor inconclusive and LDHA inh 0.
C[C@@H]1CC[C@H]2[C@@H](C)C(=O)O[C@@H]3O[C@@]4(C)CC[C@@H]1[C@]32OO4 was read as TDP43 rescue 4.5µM*, Abeta rescue inactive, PTHR1 agonist -20%, aSyn rescue 0%, FUS suppressor inactive and LDHA inh 3.
Fc1ccc(N2CCN(c3ncnc4c3nc3n4CCCCC3)CC2)cc1 was read as TDP43 rescue 13%, Abeta rescue inactive, PTHR1 agonist -82%, FUS suppressor inactive and LDHA inh -3.
C[C@@H]1CCC2[C@H](C)C(=O)O[C@@H]3O[C@]4(C)CCC1C23OO4 (stereo partly drawn) was read as LDHA inh 7.
`CCn1cc(C(=O)Cn2c(C)nc3ccccc32)c2ccccc21` gave LDHA inh 3.
c1ccc(N2CCN(c3ncnc4c3nc3n4CCCCC3)CC2)cc1 was read as TDP43 rescue 14µM*, Abeta rescue inactive, PTHR1 agonist -36%, FUS suppressor inactive and LDHA inh -2.
COC(=O)C1=C(c2ccc(F)cc2OCc2ccccc2)C[C@@H]2CC[C@H]1N2C(=O)NCc1ccc(OC)cc1 was read as TDP43 rescue inconclusive, Abeta rescue inactive, PTHR1 agonist inactive, aSyn rescue 7%, FUS suppressor inactive and LDHA inh -2.
For COC(=O)C1=C(c2ccccc2OCc2ccccc2)C[C@@H]2CC[C@H]1N2C(=O)NCc1ccc(N(C)C)cc1 the results were TDP43 rescue 19%, Abeta rescue inactive, PTHR1 agonist inactive, aSyn rescue 18%, FUS suppressor inactive and LDHA inh 4.
COC(=O)C1=Nc2ccccc2/C1=C\c1c(O)n(-c2ccc(OC)cc2)c(=O)[nH]c1=O was read as TDP43 rescue -29%, Abeta rescue inactive, PTHR1 agonist -7%[57.5 µM], aSyn rescue 6%, FUS suppressor inactive and LDHA inh -43*.
`Cc1ccc(C2=CCN(Cc3oc(CO)cc(=O)c3O)CC2)cc1` gave LDHA inh 4.
For CNC(=O)NC(=O)C(C)Cl (stereo not drawn) the results were LDHA inh 1.
For O=C(c1cn(Cc2ccccc2)c2ccccc12)N1CCC1 the results were LDHA inh 6.
For N#CC1=C(N)Oc2nc(SCc3ccccc3Cl)nc(N)c2C1c1ccccc1F (stereo not drawn) the results were LDHA inh 4.
